Assay results reported in the supplement of paper PMC3334620.
Whole data set: some 33,000 sequences, median “E-score (-0.5 to 0.5)” near -0.0014, cut for the highest 2% near 0.25. The sample as a whole holds a higher share of the highest values than the screen did.

target: T1, Cad1 (UniProt P24813); assay: PBM E-score (8-mer binding enrichment) (E-score (-0.5 to 0.5)); higher = stronger / more preferred TF binding; settings: protein concentration: 100 nM; construct: GST-full length
T1 sequence: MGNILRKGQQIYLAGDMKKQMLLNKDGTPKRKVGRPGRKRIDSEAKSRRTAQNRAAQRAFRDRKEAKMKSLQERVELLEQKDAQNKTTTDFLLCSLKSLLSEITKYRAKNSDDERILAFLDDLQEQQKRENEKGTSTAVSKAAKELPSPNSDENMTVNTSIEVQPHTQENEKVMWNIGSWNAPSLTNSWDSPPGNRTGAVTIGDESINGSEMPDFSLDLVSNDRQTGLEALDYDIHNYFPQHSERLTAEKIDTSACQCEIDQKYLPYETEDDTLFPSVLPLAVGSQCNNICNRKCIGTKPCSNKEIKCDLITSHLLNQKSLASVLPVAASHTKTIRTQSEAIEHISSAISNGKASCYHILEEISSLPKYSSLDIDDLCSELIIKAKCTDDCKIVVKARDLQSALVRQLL
Protocol: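 Universal 'all 10-mer' protein binding microarrays (Agilent AMADID 015681) probed with GST-tagged S. cerevisiae TFs (full-length or DBD) made by in vitro transcription/translation (PURExpress), about 100-200 nM. Bound TF was detected with fluorescent anti-GST. Each ungapped 8-mer (which stands for itself and its reverse complement) is scored by the PBM enrichment score (E-score), a modified Wilcoxon-Mann-Whitney statistic from -0.5 to +0.5, computed with the Universal PBM Analysis Suite. Scale: above 0.35 generally sequence-specific binding.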

Compared with ACGGAACA, CCGGAACA is higher in “PBM E-score” value: 0.0866 for the first, 0.108 for the second.

First: TCGGAACA
Second: AAATAATA
The “PBM E-score” value of the first is higher: 0.268 for the first, 0.248 for the second.

Compared with AAATAATC, AAATAAAG is lower in “PBM E-score” value: 0.198 for the first, -0.0232 for the second.

Going from AAATAAAA to AAATAAAT, the “PBM E-score” value rises from -0.0112 to 0.314.

Compared with AAATAATT, AAAATAAC is lower in “PBM E-score” value: 0.295 for the first, -0.0367 for the second.

Compared with AAAATAAT, AAAATAAA is lower in “PBM E-score” value: 0.314 for the first, 0.128 for the second.

Compared with CACTGGCA, CCAAGACC is higher in “PBM E-score” value: -0.0733 for the first, -0.0342 for the second.

Compared with CCGCCGTC, AGTCACTA is lower in “PBM E-score” value: 0.117 for the first, 0.0232 for the second.

Compared with GCGCAGTA, GAAGATTA is higher in “PBM E-score” value: 0.149 for the first, 0.181 for the second.

Compared with TATGCGCA, CGTCCGTA is lower in “PBM E-score” value: 0.0953 for the first, -0.0771 for the second.

Going from CAAGCACA to CAAGCACG, the “PBM E-score” value rises from -0.0831 to 0.152.

First: TAAGCACA
Second: GCACGAAA
The “PBM E-score” value of the first is higher: 0.295 for the first, 0.197 for the second.

Compared with AGTATCGG, GGCATGCC is lower in “PBM E-score” value: 0.0469 for the first, 0.00621 for the second.

Going from AGCATGCC to CGCATGCC, the “PBM E-score” value rises from -0.111 to 0.252.

Compared with CCAAATTA, GAATTCCA is higher in “PBM E-score” value: 0.107 for the first, 0.117 for the second.

First: GGAAATCA
Second: AAAATTCG
The “PBM E-score” value of the first is lower: 0.0778 for the first, 0.201 for the second.

Going from ACAAATTG to GAAATTCA, the “PBM E-score” value falls from 0.202 to 0.169.

Going from CAATTCCA to CGAAATCA, the “PBM E-score” value rises from -0.0425 to 0.306.

Going from ACAAATTA to AAAATTCA, the “PBM E-score” value falls from 0.295 to 0.284.

First: CGAAATCC
Second: AAATTCCA
The “PBM E-score” value of the first is lower: 0.0502 for the first, 0.308 for the second.

Compared with ACCCAAGT, ATCAACCC is higher in “PBM E-score” value: -0.0625 for the first, 0.0896 for the second.

Compared with ATCCTAAA, CGAACTCC is higher in “PBM E-score” value: -0.12 for the first, 0.0429 for the second.

First: TAAAAGAA
Second: ACTCTAAG
The “PBM E-score” value of the first is higher: 0.0891 for the first, -0.094 for the second.

Going from GACGTTAA to AGGTGTAG, the “PBM E-score” value falls from 0.245 to -0.128.

Going from CGGCACAA to ATGCTTGC, the “PBM E-score” value falls from -0.103 to -0.14.

Going from AGAAATTC to AAAATTTT, the “PBM E-score” value rises from 0.13 to 0.234.

First: AAAAAATT
Second: GAAAATTA
The “PBM E-score” value of the first is lower: 0.12 for the first, 0.13 for the second.

Going from GCAAATCA to AAAAATTT, the “PBM E-score” value rises from 0.101 to 0.269.

First: AGAAATTA
Second: CAAAATTA
The “PBM E-score” value of the first is higher: 0.296 for the first, 0.187 for the second.

First: AAAAATTA
Second: ACAAATCA
The “PBM E-score” value of the first is lower: 0.254 for the first, 0.279 for the second.

First: CCAAATCA
Second: GGAAATTA
The “PBM E-score” value of the first is lower: -0.041 for the first, 0.208 for the second.

Going from CGGAAAAC to ATCCAACC, the “PBM E-score” value falls from 0.221 to -0.0228.

First: CGCCCTGC
Second: ATCCTAGA
The “PBM E-score” value of the first is lower: -0.128 for the first, -0.0558 for the second.

Going from AATTTGCG to CCGGAAAA, the “PBM E-score” value rises from 0.173 to 0.215.

Going from TAAAATAA to TAAATTTA, the “PBM E-score” value falls from 0.164 to 0.154.

First: TAAAATTA
Second: AATGCCGT
The “PBM E-score” value of the first is higher: 0.297 for the first, 0.107 for the second.

Compared with ATCTTCAC, CTAAGACC is lower in “PBM E-score” value: -0.0332 for the first, -0.0662 for the second.

Compared with ACCCTAAG, GATTTCGA is higher in “PBM E-score” value: -0.101 for the first, -0.0223 for the second.

Going from GATTTCGC to CATTTCGC, the “PBM E-score” value falls from 0.28 to -0.15.

Compared with ATCGATGG, CAGCTTCA is lower in “PBM E-score” value: 0.0786 for the first, 0.0676 for the second.

Compared with CCTCCTTC, AATTATAA is higher in “PBM E-score” value: -0.165 for the first, 0.276 for the second.

First: AATTATAG
Second: GCTTATAA
The “PBM E-score” value of the first is lower: 0.0146 for the first, 0.235 for the second.

Compared with ACTTATAA, TATTATAA is lower in “PBM E-score” value: 0.279 for the first, 0.185 for the second.
